# Measured values taken from PubChem BioAssay AID651739 (Broad Institute, 2012).
# The whole screen tested about 5,600 compounds, of which about 4,100 (73%) were called active. Roughly 4% stayed inconclusive and do not appear here. The set was probably picked from earlier hits. Not all results are given here. A number with no mark means an inactive call.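 Rule for the calls: active = mean replicate inhibition above about 95% and at least 55% of replicates individually reaching it (limit read from the data); inconclusive = only one of the two criteria is met; inactive = neither criterion is met.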
# Assay: T. cruzi intracellular proliferation inhibitors, confirmation, cell-based, NIH3T3 host, beta-gal parasite, luminescence, cherry-pick (AID 651739)
# Details: T. cruzi beta-gal in NIH3T3, GalScreen luminescence, 90 h; at 8.35 µM; hits give high values
row,Structure (SMILES),inhibition
1,O=C(Cc1cccnc1)N1CCCCN2[C@@H](CO)[C@H](c3ccc(C#CC4CCCC4)cc3)[C@@H]2C1,103% (active)
2,O=C(Cc1ccccn1)N1CCCCN2[C@@H](CO)[C@@H](c3ccc(C#Cc4ccccc4)cc3)[C@@H]2C1,112% (active)
3,C/C=C/c1ccc([C@H]2[C@H](CO)N3CCCCN(C(=O)Cc4ccncc4)C[C@@H]23)cc1,99.2% (active)
4,COc1ccc(-c2ccc([C@H]3[C@H](CO)N4CCCCN(C(=O)Cc5ccncc5)C[C@@H]34)cc2)cc1,89.1%
5,COc1ccc(C#Cc2ccc([C@H]3[C@H](CO)N4CCCCN(C(=O)Cc5ccccc5)C[C@@H]34)cc2)cc1,95.6% (active)
